Shown are actives, neighbours in structure and some others; about 2.4% of the full set was active somewhere.
TSG101-PTAP inh = qHTS Assay for Iinhibitors of HIV-1 Budding by Blocking the Interaction of PTAP/TSG101; Tumor susceptibility gene 101 protein (Homo sapiens), Q99816; Fluorescence polarization, FITC-PTAP peptide / Tsg101 binding; Potency, µM (titrated, usually from 115 µM), for inactives: at the highest dose activity change, negative = inhibition, actives largely listed as inhibitors; 340,000 tested, under 10 active; active = well fitted inhibition curve with a large enough effect in the main read-out, with a control signal flat, not every such curve was filed as active; inconclusive = small, poorly fitted or top-dose-only effect, or effect the other way, or a change in a side signal; inactive = no such curve, though single readings can be large or run the other way; also: % of control where 0% means no effect
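Steps: Tsg101 binding domain dispensed (10 uM final), compounds pinned in DMSO, FITC-labeled PTAP-motif peptide added (50 nM final); after 20 min binding at room temperature, polarization measured.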
ClpP mod = qHTS Assay for Activators of ClpP; 1.9% of 340,000 active; ATP-dependent Clp protease proteolytic subunit (Bacillus subtilis (strain 168)), P80244; purified B. subtilis ClpP, FRET peptide cleavage, 20 min; AID 651965, 2013; Potency, µM (titrated, usually from 57.5 µM), for inactives: at the highest dose activity change, negative = active; active = well fitted falling curve with a large enough effect; inconclusive = small, poorly fitted or top-dose-only effect; inactive = no such curve, though single readings can be large or run the other way; also: the source files actives as falling curves though it sought activators and does not explain the sign; nearly all actives have a fitted effect of over 65% in size
Target sequence (P80244 whole entry, looked up): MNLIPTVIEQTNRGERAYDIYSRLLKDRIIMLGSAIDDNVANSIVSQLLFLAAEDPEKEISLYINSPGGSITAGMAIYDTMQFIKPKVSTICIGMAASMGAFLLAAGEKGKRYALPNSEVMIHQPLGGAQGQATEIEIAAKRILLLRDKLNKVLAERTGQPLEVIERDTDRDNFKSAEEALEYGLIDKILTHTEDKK
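Purified B. subtilis ClpP, 10 microg/mL final in Tris/HCl pH8 with KCl, BSA, glycerol and Tween-20, cleaved an Abz/nitrotyrosine-quenched decapeptide. Fluorescence (ex 320, em 430) was read at 0 and 20 min at room temperature. Delta was normalized to 5.8 microM ADEP and DMSO/no-enzyme controls.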
Rango-impB inh = qHTS Assay for Inhibitors of Rango (Ran-regulated importin-beta cargo) - Importin beta complex formation; Importin subunit beta-1 (Homo sapiens), Q14974; Rango CFP/YFP FRET sensor + importin beta, 45 min; Potency, µM (top dose mostly 92.2 µM), inactives show at the highest dose inhibition of complex formation; 0.031% of 340,000 active; AID 540263, 2011; calls by dose curve;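 also: 0% = DMSO wells and 100% = buffer wells lacking importin beta; nearly all actives have a fitted effect of over 15% in size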
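Inhibition scored from the CFP 486 nm/YFP 530 nm FRET ratio 45 min after adding 0.125 microM importin beta to 50 nM Rango biosensor preincubated 5 min with compound (room temperature, PBS with DTT, Tween-20, BSA). No-importin wells as positive control.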
Rango release inh = qHTS Assay for Inhibitors of RanGTP induced Rango (Ran-regulated importin-beta cargo) - Importin beta complex dissociation | Snurportin-1 (Homo sapiens) + GTP-binding nuclear protein Ran (Homo sapiens) + Importin … | Biochemical FRET Rango-importin beta, RanGTP-induced dissociation | Potency, µM (series often up to 46.1 µM), for inactives: at the highest dose activity change, negative = inhibition | 0.071% of 340,000 active; calls by dose curve; also: % of control where 0% means no effect; nearly all actives have a fitted effect of over 45% in size
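Quantitative HTS using a FRET biosensor: 0.1 uM Rango, 0.25 uM importin beta, 0.6 uM Ran, 2 mM GTP, 0.2 uM RCC1 final, PBS with DTT, Tween-20 and BSA. Post-read taken 45 min after Ran addition.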
ALOX12 inh = Primary qHTS assay for inhibitors of human arachidonate 12S-lipoxygenase (ALOX12): Round 2; purified 12hLO, xylenol orange hydroperoxide absorbance; Potency, µM (top dose mostly 108 µM), for inactives: top-dose activity change, negative = inhibition, most hits filed as inhibitors; AID 1671190, 2021; 1.1% of 580,000 active; Polyunsaturated fatty acid lipoxygenase ALOX12 (Homo sapiens), P18054; also: % is scaled to controls: 0 for no effect and ±100 for the full control effect
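Hydroperoxide product was detected by ferrous iron/xylenol orange as the 573 to 405 nm absorbance ratio. Arachidonic acid at 40 uM (final) was turned over for 30 min at room temperature by 150 nM human 12hLO, pH 7.0 Hepes buffer, after 15 min compound preincubation.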
TDP1 block = qHTS Assay for Inhibitors of Tyrosyl-DNA Phosphodiesterase (TDP1); recombinant TDP1, AlphaScreen DNA substrate cleavage; Potency, µM (doses to about 130 µM), inactives show at the top dose activity change, negative = inhibition, usual class: inhibitors; 0.28% of 350,000 active; AID 485290, 2010; also: % is scaled to controls: 0 for no effect and ±100 for the full control effect; nearly all actives have a fitted effect of over 40% in size
Target sequence (Q9NUW8 whole entry, looked up): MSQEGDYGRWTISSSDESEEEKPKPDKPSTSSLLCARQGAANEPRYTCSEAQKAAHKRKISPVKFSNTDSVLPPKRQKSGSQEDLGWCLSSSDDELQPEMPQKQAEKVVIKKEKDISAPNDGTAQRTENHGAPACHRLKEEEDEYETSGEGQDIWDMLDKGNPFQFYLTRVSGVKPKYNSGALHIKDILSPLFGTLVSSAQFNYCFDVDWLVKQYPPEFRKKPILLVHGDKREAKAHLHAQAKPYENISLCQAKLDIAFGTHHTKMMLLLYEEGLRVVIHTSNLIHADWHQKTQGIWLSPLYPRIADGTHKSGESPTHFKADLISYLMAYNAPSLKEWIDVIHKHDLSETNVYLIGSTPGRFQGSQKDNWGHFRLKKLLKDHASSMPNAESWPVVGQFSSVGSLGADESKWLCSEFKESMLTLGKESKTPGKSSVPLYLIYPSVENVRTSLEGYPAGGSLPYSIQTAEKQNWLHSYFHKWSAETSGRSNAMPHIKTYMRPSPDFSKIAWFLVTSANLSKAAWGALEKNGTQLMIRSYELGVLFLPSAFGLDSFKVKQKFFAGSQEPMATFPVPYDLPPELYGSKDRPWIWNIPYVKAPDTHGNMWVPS
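Enzyme-compound mixtures sat 15 min at room temperature, followed by a 5 min reaction with 15 nM final substrate and 10 min with AlphaScreen beads. Recombinant human Tdp1 was used at 1 nM final.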
* hit, by the source's call; ? = inconclusive; . = not tested or not shown; [ ] = remark or other dose. Unless noted, calls follow the shape of the dose curve; as a rule, active = well fitted curve in the direction sought with a large enough effect; inconclusive = small, poorly fitted or top-dose-only effect, or another doubt; inactive = no such curve, though single readings can be large; an effect the other way counts as inactive or inconclusive. Potency is read from the fitted curve at half-maximal effect.

SMILES | TSG101-PTAP inh | ClpP mod | Rango-impB inh | Rango release inh | ALOX12 inh | TDP1 block
CN(C)C[C@@H]1CN(Cc2cccnc2)C[C@H]1NC(=O)Cc1ccsc1 | . | . | . | . | 114.2% | .
CCCCCC1=CCC/C1=N/NC(=S)NCCOC | . | . | . | . | 39.8µM* | .
O=C1NC(=Nc2ccc(O)cc2)S/C1=C/c1ccco1 | -3.8% | . | -4.7% | 1.3% | ? | -3.7%
O=C(CCN1C(=O)S/C(=C\c2ccc(Cl)cc2)C1=O)Nc1ccc(C(=O)O)cc1 | -3.3% | -1.8% | -2.1% | 9.0% | -9.7% | 28.2µM*
O=C(NCCc1cccc(Cl)c1)c1ccncc1 | . | . | . | . | -2.7% | .
Cc1cc(Nc2ccccc2)nc2cc(O)ccc12 | 0.4% | ? | ? | 7.31µM* | ? | -1.3%
CC(NCc1ccccc1C#N)c1ccccc1F (stereo not drawn) | . | . | . | . | 39.8µM* | .
COCc1nnc(NC(=O)C2CC(=O)N(c3cccc(C)c3)C2)s1 (stereo not drawn) | . | . | . | . | -27.6% | .
CCN1CC=C2C(C#N)=C(N)C(C#N)(C#N)C(CCc3ccccc3)C2C1 (stereo not drawn) | ? | 28.2µM* | ? | ? | -0.2% | 5.0%
COC(=O)[C@@H]1CCCN1C(=O)c1cnn(-c2ncc3c(n2)-c2ccccc2CCC3)c1C1CC1 | . | . | . | . | 7.7% | .
COc1cccc(C#Cc2c(CO)[nH]c3ccccc23)c1 | -1.4% | -0.6% | ? | 0.5% | 50.1µM* | 1.6%
Cc1cc(O)cc(C)c1Cl | -2.9% | -0.4% | -1.9% | -8.2% | 0.5% | 2.1%
CC(C)c1ccc(CCC(=O)NC2CC(C)(C)NC(C)(C)C2)cc1 | . | . | . | . | -14.4% | .
N#Cc1nc(/C=C/c2ccccc2)oc1N1CCN(c2ccccc2)CC1 | . | . | . | . | -15.5% | .
CC(C)CN1C(=O)c2cccn2CC1C(=O)NC1CCCC1 (stereo not drawn) | . | . | . | . | 9.4% | .
Oc1cccc(/C=N/NC(=S)Nc2cccnc2)c1O | -0.7% | -0.2% | ? | -22.7% | 44.7µM* | 0.0%
Cc1ccccc1C1C2=C(Nc3[nH]n(-c4ccccc4)c(=O)c31)c1ccccc1C2=O (stereo not drawn) | . | . | . | . | . | 8.0%
O=C(CCN1C(=O)/C(=C/c2ccccc2)SC1=S)Nc1ccccn1 | -2.5% | -8.4% | -1.0% | 14.6µM* | 35.9% | 9.1%
N#Cc1nc(-c2ccccc2Cl)oc1N1CCCCC1 | 1.0% | 10µM* | -2.0% | -1.4% | ? | 8.3%
c1ccc2sc(N3CCOCC3)nc2c1 | 0.0% | 1.6% | -0.4% | -9.2% | 0.0% | 3.0%
CCN(C(=O)c1oc2c(c1C)C(=O)CC(C)(C)C2)c1ccccc1 | . | . | . | . | -22.2% | .
CCN(C(=O)CSc1nc2nc(C)cc(C)n2n1)C1CCS(=O)(=O)C1 (stereo not drawn) | -2.1% | 15.8µM* | ? | 27.9% | 1.1% | 3.8%
COc1ccc(OC)c(/C=N/NC(=O)CCN2CCN(C(c3ccccc3)c3ccccc3)CC2)c1 | -3.3% | 28.2µM* | -0.1% | -18.8% | 1.0% | 5.6%
Cc1ccc(C)c(S(=O)(=O)c2c(N)n(/N=C/c3ccco3)c3nc4ccccc4nc23)c1 | -0.2% | 7.94µM* | ? | ? | -4.5% | 3.8%
CCCc1nc(NC2CCCCC2)c(C#N)c2c1COC(C)(C)C2 | -3.1% | 35.5µM* | -2.3% | 7.1% | 7.4% | -1.0%
SMILES | TSG101-PTAP inh | ClpP mod | Rango-impB inh | Rango release inh | ALOX12 inh | TDP1 block
COc1ccc(-c2nnc3ccc(SCC(=O)N4CCN(c5ccccc5)CC4)nn23)cc1 | -1.3% | -0.7% | -3.5% | 28.5% | 31.6µM* | .
COc1ccc(C(=O)Oc2coc(CSc3nnc(NC(=O)c4cccs4)s3)cc2=O)cc1 | 3.5% | 28.2µM* | -5.2% | -3.5% | -20.9% | 3.0%
COc1ccc(-c2nc3ccccc3s2)cc1 | -1.4% | 4.4% | -0.4% | 1.3% | ? | -7.6%
Cc1cc(C(=O)OCC(=O)c2cc(C)n(CC(N)=O)c2C)c2ccccc2n1 | . | . | . | . | -13.2% | .
CCNC(=O)N1C[C@@H](Oc2cccnc2)C[C@@H]1C(=O)NCCOC | . | . | . | . | 20.4% | .
Cc1ccc(Cl)cc1N1CCN(C(=S)NCCc2ccccc2)CC1 | -1.8% | . | -0.8% | 15.8% | 35.5µM* | -2.6%
Cc1cc(SCC(=O)Nc2ccc3[nH]c(=O)[nH]c3c2)nc2ccccc12 | 2.3% | 1.1% | -0.5% | -3.1% | ? | 44.7µM*
CN(C)C(=O)c1cnc(Cc2c[nH]c3ccccc23)c(I)c1 | . | . | . | . | 14.1µM* | .
CCCCN(C(=O)c1cc(-c2ccco2)nc2ccccc12)c1c(N)n(CCC)c(=O)[nH]c1=O | -2.2% | -15.3% | 5.0% | -14.5% | ? | 28.2µM*
O=CN1CCN(C(=O)Cc2ccc([N+](=O)[O-])cc2)CC1 | -3.4% | 25.1µM* | -4.4% | 14.8% | -31.3% | 1.2%
c1ccc2c(c1)nnn2Cc1nnc2sc(-c3ccc4c(c3)OCCO4)nn12 | -7.5% | 31.6µM* | 0.5% | 3.7% | ? | 3.1%
O=C(NC[C@H]1O[C@@H](CO)[C@@H](O)[C@H]1N1CCCC1)c1ccccc1 | . | . | . | . | 11.4%[176 µM] | .
CCCC(c1nnnn1C1CCCCC1)N1C(=O)C(=O)c2ccccc21 (stereo not drawn) | . | . | . | . | -28.4% | .
CCN(CC)c1ccc(C(=C2C=CC(=[N+](CC)CC)C=C2)c2ccccc2)cc1 | -2.2% | -7.6% | 6.0% | 18.2% | 22.4µM* | 27.9%
Clc1ccc(Nc2ncnc3c2oc2ccc(Br)cc23)cc1 | . | . | . | . | 7.0% | .
Cn1c(=O)c2c(nc(N/N=C/c3ccc(OC(=O)c4ccco4)cc3)n2Cc2ccccc2)n(C)c1=O | 0.3% | 28.2µM* | -1.1% | -21.3% | 14.6% | 8.1%
CCCN1CCN(c2cc3c(cc2F)c(=O)c(S(=O)(=O)c2ccc(CC)cc2)cn3CC)CC1 | . | ? | . | . | -1.6% | -2.5%

Source: PubChem BioAssay (National Center for Advancing Translational Sciences (NCATS))
